Molecules are shown by their SMILES. Several values for one entry are separate records, joined by “and”; a condition that tells them apart may be missing. Equal values may be shown once. This is part of a sample that, as a whole, favours compounds with a hit. Of some 83,000 tested, about 20% had one in any assay.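 Compound tested at a single concentration for 48 hours in 96-well plates; a percent growth value below 10 was scored as active.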 Activity calls are given as the source filed them.

Some test systems named below: SR leukemia; RPMI-8226 leukemia; OVCAR-8 ovarian; OVCAR-5 ovarian; OVCAR-4 ovarian; SK-OV-3 ovarian; IGROV1 ovarian; OVCAR-3 ovarian; HS 578T breast; NCI/ADR-RES ovarian; T-47D breast; BT-549 breast; MDA-MB-435 melanoma; SW-620 colon; MCF7 breast; HCT-116 colon; HCC-2998 colon; KM12 colon.
Common to all, as to assay: NCI-60 one-dose screen, 48 h (100 = growth as untreated, 0 = no growth, -100 = all killed)
Conditions in all cases: 10 µM unless noted

As for `Nc1cc2c(cc1N)-c1ccccc1C2`, the growth is 71.1% (inactive) and 90.7% (inactive) with SR leukemia; 41.3% (inactive) and 61% (inactive) in the assay with RPMI-8226 leukemia; 88.9% (inactive) and 89.5% (inactive) with OVCAR-8 ovarian; 122% (inactive) and 109% (inactive) in the assay with OVCAR-5 ovarian; 99.5% (inactive) and 107% (inactive) in the assay with OVCAR-4 ovarian; 96.9% (inactive) and 95.1% (inactive) in the assay on SK-OV-3 ovarian. Moreover, the growth in the assay on IGROV1 ovarian is 58.3% (inactive) and 79.2% (inactive); in the assay with OVCAR-3 ovarian it was 98.6% (inactive) and 97.7% (inactive); with HS 578T breast it was 104% (inactive); in the assay with NCI/ADR-RES ovarian, 89.4% (inactive) and 90.2% (inactive); with T-47D breast, 80.8% (inactive) and 79.5% (inactive); with BT-549 breast it was 64.1% (inactive) and 75.5% (inactive). In addition, the growth was 91.6% (inactive) and 94.1% (inactive) with MDA-MB-435 melanoma; 108% (inactive) and 100% (inactive) in the assay on SW-620 colon; 81.2% (inactive) and 95% (inactive) in the assay with MCF7 breast; 98.8% (inactive) and 100% (inactive) in the assay with HCT-116 colon; 102% (inactive) and 90.1% (inactive) with HCC-2998 colon; 90% (inactive) and 97.1% (inactive) in the assay with KM12 colon.
In the case of `O=[N+]([O-])c1ccc(N/N=C\c2cc(Br)ccc2O)nc1`, the growth in the assay with SR leukemia was 20.2% (inactive) and 3.08% (active); in the assay on RPMI-8226 leukemia, 32.5% (inactive) and -9.9% (active); in the assay on OVCAR-8 ovarian, 11.9% (inactive) and 3.96% (active); in the assay with OVCAR-5 ovarian, 52% (inactive) and 54.4% (inactive); with OVCAR-4 ovarian, 20.3% (inactive) and 7.71% (active); in the assay with SK-OV-3 ovarian, 27.1% (inactive) and 27.7% (inactive). The growth in the assay on IGROV1 ovarian is 13.5% (inactive) and 8.02% (active); in the assay with OVCAR-3 ovarian, 11.2% (inactive) and 24.5% (inactive); in the assay on HS 578T breast, 39.1% (inactive) and 61.4% (inactive); with NCI/ADR-RES ovarian, 5.25% (active) and 6.08% (active); with T-47D breast, 16% (inactive) and 33% (inactive); in the assay with BT-549 breast, 25.6% (inactive). Further, the growth is 29.3% (inactive) and 25.2% (inactive) in the assay with MDA-MB-435 melanoma; 27.3% (inactive) and 34.3% (inactive) in the assay with SW-620 colon; 13.4% (inactive) and 13.6% (inactive) in the assay with MCF7 breast; 10.1% (inactive) and 15.2% (inactive) in the assay on HCT-116 colon; 23.2% (inactive) and 23% (inactive) in the assay with HCC-2998 colon; 32.5% (inactive) and 24% (inactive) in the assay on KM12 colon.
Regarding `Oc1ccccc1C=NCC1CCC(CN=Cc2ccccc2O)CC1` (stereo unspecified), the growth in the assay with SR leukemia is 69.4% (inactive); in the assay on RPMI-8226 leukemia, 90.9% (inactive); in the assay with OVCAR-8 ovarian, 79.9% (inactive); with OVCAR-5 ovarian, 67.6% (inactive); in the assay with OVCAR-4 ovarian, 116% (inactive); in the assay with SK-OV-3 ovarian, 95% (inactive). Further, the growth in the assay with IGROV1 ovarian is 68.1% (inactive); with OVCAR-3 ovarian, 116% (inactive); in the assay on HS 578T breast, 114% (inactive); in the assay with NCI/ADR-RES ovarian it was 80.4% (inactive); with T-47D breast, 96.9% (inactive); in the assay with BT-549 breast, 113% (inactive). The growth with MDA-MB-435 melanoma is 104% (inactive); in the assay with SW-620 colon, 47.4% (inactive); in the assay with MCF7 breast it was 66% (inactive); in the assay on HCT-116 colon it was 52.8% (inactive); in the assay with HCC-2998 colon it was 101% (inactive); in the assay with KM12 colon it was 107% (inactive).
Consider `CC(C(=O)O)n1cc(C#N)c(=O)[nH]c1=O` (stereo unspecified), for which the growth in the assay with SR leukemia is 93.5% (inactive) and 99.9% (inactive); in the assay with RPMI-8226 leukemia, 106% (inactive) and 104% (inactive); in the assay on OVCAR-8 ovarian, 103% (inactive) and 113% (inactive); in the assay on OVCAR-5 ovarian it was 94.8% (inactive) and 105% (inactive); with OVCAR-4 ovarian it was 108% (inactive) and 110% (inactive); in the assay on SK-OV-3 ovarian, 102% (inactive) and 98.6% (inactive). Further, the growth with IGROV1 ovarian was 101% (inactive) and 109% (inactive); in the assay on OVCAR-3 ovarian, 116% (inactive) and 101% (inactive); in the assay with HS 578T breast, 114% (inactive) and 113% (inactive); in the assay on NCI/ADR-RES ovarian, 106% (inactive); in the assay on T-47D breast, 108% (inactive) and 101% (inactive); in the assay with BT-549 breast, 99.4% (inactive). The growth in the assay with MDA-MB-435 melanoma is 94.8% (inactive) and 106% (inactive); with SW-620 colon, 101% (inactive) and 106% (inactive); with MCF7 breast, 101% (inactive) and 93% (inactive); with HCT-116 colon, 105% (inactive); with HCC-2998 colon, 101% (inactive) and 104% (inactive); in the assay with KM12 colon, 101% (inactive) and 107% (inactive).
For `CN(C)c1ccc2nc3ccc(N)cc3[n+](-c3ccccc3)c2c1`, the growth is 18.6% (inactive) and 11% (inactive) in the assay with SR leukemia; 8.36% (active) and 13.7% (inactive) with RPMI-8226 leukemia; 19.4% (inactive) and -16.6% (active) in the assay on OVCAR-8 ovarian; 87.1% (inactive) and -46.4% (active) in the assay with OVCAR-5 ovarian; 29.2% (inactive) and 1.54% (active) with OVCAR-4 ovarian; 74.1% (inactive) and 30.9% (inactive) in the assay on SK-OV-3 ovarian. For the same compound, the growth in the assay on IGROV1 ovarian is 12.8% (inactive) and 13.7% (inactive); with OVCAR-3 ovarian, 23.5% (inactive) and -18.1% (active); with HS 578T breast, 31.7% (inactive) and 23.4% (inactive); in the assay with NCI/ADR-RES ovarian it was 92% (inactive) and 26% (inactive); with T-47D breast, -15.1% (active) and 0.414% (active); in the assay on BT-549 breast, 27.5% (inactive). For the same compound, the growth in the assay on MDA-MB-435 melanoma was 4.97% (active) and -49.2% (active); with SW-620 colon, 20.8% (inactive) and -13.9% (active); in the assay with MCF7 breast, 3.88% (active) and -17.2% (active); with HCT-116 colon it was 9.48% (active) and 5.93% (active); with HCC-2998 colon it was 14.6% (inactive) and 51.9% (inactive); with KM12 colon, 15.7% (inactive) and 24.2% (inactive).
With `CC(CN=Cc1ccccc1O)N=Cc1ccccc1O` (stereo unspecified), the growth with SR leukemia is 100% (inactive); with RPMI-8226 leukemia, -6.87% (active) and 94% (inactive); with OVCAR-8 ovarian, 106% (inactive) and 108% (inactive); in the assay on OVCAR-5 ovarian, 104% (inactive) and 95.5% (inactive); with OVCAR-4 ovarian it was 109% (inactive) and 103% (inactive); with SK-OV-3 ovarian, 104% (inactive) and 86.4% (inactive). Besides, the growth was -14.8% (active) and 112% (inactive) with IGROV1 ovarian; 97.4% (inactive) and 112% (inactive) with OVCAR-3 ovarian; 90.7% (inactive) in the assay on HS 578T breast; 105% (inactive) and 101% (inactive) in the assay on NCI/ADR-RES ovarian; 96.9% (inactive) and 94.2% (inactive) in the assay with T-47D breast; 67.1% (inactive) and 118% (inactive) in the assay with BT-549 breast. The growth in the assay with MDA-MB-435 melanoma was 94% (inactive) and 122% (inactive); in the assay on SW-620 colon it was 110% (inactive) and 96.8% (inactive); with MCF7 breast, 94.9% (inactive) and 95.8% (inactive); with HCT-116 colon, 104% (inactive) and 102% (inactive); in the assay on KM12 colon, 102% (inactive) and 113% (inactive).
For the compound `O=c1c2ccccc2nc2n1Cc1nc3ccccc3c(=O)n1C2`, the growth in the assay with SR leukemia is 85.9% (inactive); with RPMI-8226 leukemia it was 93% (inactive) and 102% (inactive); in the assay on OVCAR-8 ovarian, 112% (inactive) and 110% (inactive); in the assay on OVCAR-5 ovarian, 101% (inactive) and 102% (inactive); with OVCAR-4 ovarian, 95.2% (inactive) and 108% (inactive); in the assay on SK-OV-3 ovarian it was 112% (inactive) and 110% (inactive). Also, the growth with IGROV1 ovarian was 88% (inactive) and 106% (inactive); in the assay on OVCAR-3 ovarian it was 92.6% (inactive) and 112% (inactive); in the assay on HS 578T breast it was 91.7% (inactive) and 114% (inactive); with NCI/ADR-RES ovarian, 102% (inactive) and 105% (inactive); with T-47D breast it was 106% (inactive) and 108% (inactive); in the assay on BT-549 breast it was 89.8% (inactive) and 94.1% (inactive). The growth in the assay on MDA-MB-435 melanoma was 93.5% (inactive) and 101% (inactive); with SW-620 colon, 97.3% (inactive) and 103% (inactive); in the assay with MCF7 breast, 84.5% (inactive) and 97.9% (inactive); with HCT-116 colon it was 111% (inactive) and 94.6% (inactive); in the assay on HCC-2998 colon, 106% (inactive) and 104% (inactive); with KM12 colon, 99.6% (inactive) and 101% (inactive).
Turning to `CCOC(=O)C(CNc1ccccc1)C(=O)OCC`, the growth in the assay on SR leukemia is 97% (inactive); in the assay with RPMI-8226 leukemia, 95.1% (inactive); with OVCAR-8 ovarian it was 98.2% (inactive); in the assay on OVCAR-5 ovarian it was 102% (inactive); with OVCAR-4 ovarian it was 107% (inactive); in the assay on SK-OV-3 ovarian, 98.9% (inactive). For the same compound, the growth with IGROV1 ovarian was 101% (inactive); with OVCAR-3 ovarian, 105% (inactive); in the assay on HS 578T breast it was 109% (inactive); in the assay on NCI/ADR-RES ovarian it was 103% (inactive); in the assay on T-47D breast, 105% (inactive); in the assay on BT-549 breast, 104% (inactive). The growth in the assay on MDA-MB-435 melanoma was 108% (inactive); in the assay with SW-620 colon it was 104% (inactive); in the assay with MCF7 breast, 99.5% (inactive); in the assay on HCT-116 colon it was 104% (inactive); in the assay with HCC-2998 colon, 102% (inactive); in the assay with KM12 colon it was 106% (inactive).
Turning to `CC(O)(CC(=O)CC(=O)c1ccccc1)c1ccccc1` (stereo unspecified), the growth was 110% (inactive) and 103% (inactive) with SR leukemia; 106% (inactive) and 88.9% (inactive) in the assay on RPMI-8226 leukemia; 106% (inactive) and 102% (inactive) in the assay with OVCAR-8 ovarian; 102% (inactive) and 103% (inactive) in the assay on OVCAR-5 ovarian; 69.9% (inactive) and 118% (inactive) in the assay with OVCAR-4 ovarian; 115% (inactive) and 114% (inactive) with SK-OV-3 ovarian. The growth is 91.9% (inactive) and 103% (inactive) in the assay with IGROV1 ovarian; 97.6% (inactive) and 99% (inactive) in the assay on OVCAR-3 ovarian; 102% (inactive) in the assay with HS 578T breast; 83.1% (inactive) and 72.9% (inactive) with NCI/ADR-RES ovarian; 108% (inactive) and 109% (inactive) in the assay with T-47D breast; 93.4% (inactive) and 95.8% (inactive) in the assay on BT-549 breast. Moreover, the growth was 97.8% (inactive) in the assay on MDA-MB-435 melanoma; 99.9% (inactive) and 107% (inactive) in the assay with SW-620 colon; 108% (inactive) and 123% (inactive) with MCF7 breast; 92.3% (inactive) and 92.6% (inactive) in the assay on HCT-116 colon; 101% (inactive) and 92.8% (inactive) in the assay on HCC-2998 colon; 103% (inactive) and 104% (inactive) with KM12 colon.

Values taken from PubChem BioAssay (NCI).
